ATXN viability – Viability Counterscreen for Primary qHTS for Inhibitors of ATXN expression | S2 cells (HEK-293 line with an ATXN2-luciferase reporter) viability, CellTiter-Fluor protease fluorescence, 24 h | Potency, µM (doses to about 56.7 µM), most hits filed as cytotoxic | 400,000 compounds, 0.49% hits | AID 651635, 2014; note: nearly all actives have a fitted effect of over 40% in size
HepG2 viability – qHTS for Inhibitors of TGF-b: Cytotox Counterscreen | HepG2 CAGA-GFP viability, ATP luminescence, 18 h | Potency, µM (highest dose often 46.1 µM), actives largely listed as cytotoxic | 410,000 compounds, 0.76% hits
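CellTiter-Glo luminescence gave cytotoxicity after 18 hours at 37 degrees C. The cells were HepG2 CAGA-GFP in 1% FBS DMEM, stimulated with 500 pg/mL TGF-beta after compound addition. %Activity was normalised to no-cell wells (complete cell-killing) and DMSO (no toxicity), and curves were fitted and classified.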
TDP1 cell noCPT – qHTS for Inhibitors of human tyrosyl-DNA phosphodiesterase 1 (TDP1): qHTS in cells in absence of CPT | DT40 Tdp1-/- hTDP1 cells, no CPT, ATP luminescence, 48 h | Potency, µM (series often up to 46.2 µM), hits mostly inhibitors | 420,000 compounds, 15% hits; note: nearly all actives have a fitted effect of over 55% in size
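Chicken DT40 Tdp1-/- cells stably complemented with human TDP1 were seeded at 400 cells/well with DMSO in place of 20 nM camptothecin. After compound pinning, cells grew at least 48 hr at 37 °C; viability read by CellTiter-Glo luminescence.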
TGFb SMAD3 inh – qHTS for Inhibitors of TGF-b. HepG2 CAGA-GFP TGF-b/SMAD3 reporter, GFP fluorescence, 18 h; TGF-beta stimulated, 500 pg/mL final. Potency, µM (top dose mostly 46.1 µM), actives largely listed as inhibitors. AID 588855, 2011. 410,000 compounds, 1.2% hits; note: nearly all actives have a fitted effect of over 65% in size
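Smad-responsive CAGA-GFP expression was quantified in HEPG2 cells exposed to compounds and 500 pg/mL final TGF-beta for 18 h at 37 degrees C; unstimulated wells defined full inhibition.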
DT40 TDP1 CPT – qHTS for Inhibitors of human tyrosyl-DNA phosphodiesterase 1 (TDP1): qHTS in cells in presence of CPT | chicken DT40 Tdp1-/-;hTDP1 cells + 20 nM CPT, ATP luminescence, 48 h | Potency, µM (highest dose often 46.2 µM), actives largely listed as inhibitors | 420,000 compounds, 12% hits | AID 686979, 2013; note: nearly all actives have a fitted effect of over 55% in size
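Chicken DT40 Tdp1-/- cells stably complemented with human TDP1 were seeded at 400 cells/well in medium containing 20 nM camptothecin, exposed to pin-transferred compounds, and grown at 37 °C for at least 48 hr. Viability was read as ATP luminescence.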
ATXN2 expr inh – Primary qHTS for Inhibitors of ATXN expression | AID 1745845, 2022 | Potency, µM (top dose mostly 57 µM), usual class: inhibitors | 360,000 compounds, 0.72% hits | HEK-293 ATXN2-luciferase reporter, luminescence, 24 h; note: nearly all actives have a fitted effect of over 55% in size
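qHTS (up to 57 uM final) was run with 24 h compound exposure of reporter cells at 37 °C. Each well was multiplexed: SteadyGlo luminescence measured ATXN2-luciferase expression after a fluorogenic Gly-Phe-AFC viability readout (25 uM final).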
Each line names hits and unclear results; the compound was inactive in the other large screens. The list is not random: actives were taken first. Their share in the collection is about 17%. Calls come from the whole dose curve; as a rule, active = well fitted curve in the direction sought with a large enough effect; inconclusive = small, poorly fitted or top-dose-only effect, or another doubt; inactive = no such curve, though single readings can be large; an effect the other way counts as inactive or inconclusive.

Cc1ccc(-c2ccc(/C=C/C(=O)c3ccccc3)o2)cc1	TDP1 cell noCPT 23µM, DT40 TDP1 CPT inconclusive
CC(C)CN1CCC(=O)N([C@H](CSc2ccccc2)Cc2ccccc2)CC1	TDP1 cell noCPT 16.4µM, TGFb SMAD3 inh inconclusive, DT40 TDP1 CPT 18.4µM
CC(=O)c1cc(O)c2ccccc2c1O	ATXN viability inconclusive, TDP1 cell noCPT 4.61µM, TGFb SMAD3 inh inconclusive, DT40 TDP1 CPT 14.6µM (no result: ATXN2 expr inh)
CCn1c(C(=O)N2CCCC(C(=O)N3CCN(c4ccccc4)CC3)C2)cc2sccc21 (stereo unspecified)	TDP1 cell noCPT 23.1µM, DT40 TDP1 CPT inconclusive (no result: ATXN viability, ATXN2 expr inh)
O=C(CSC1=Nc2ccccc2N=C(c2ccc(F)cc2)C1)NCc1ccccc1	TDP1 cell noCPT 18µM, DT40 TDP1 CPT inconclusive
CC[C@]12c3[nH]c4ccc(OC)cc4c3CCN1C(=O)C(CC(=O)NCc1ccc(OC)c(OC)c1)C[C@@H]2C(=O)N1CCN(C(=O)C2CC2)CC1 (stereo partly specified)	none
Cc1ccc(S(=O)(=O)N2CCN(C(=O)CCOc3ccccc3C)CC2)cc1C	TDP1 cell noCPT inconclusive, TGFb SMAD3 inh inconclusive, DT40 TDP1 CPT inconclusive
CCC(=O)NC(=S)Nc1ccc(-c2nc3ccc(C)cc3s2)cc1	TDP1 cell noCPT inconclusive, DT40 TDP1 CPT 20.6µM
COc1ccc(NC(=O)CN2C(=O)CCn3nc(-c4cccn4C)cc32)cc1Cl	none
CC(C)(CC(=O)O)CC(=O)N1CCCN(c2nc3ccc(Cl)cc3s2)CC1	none
Fc1ccc(-n2cc(-c3ccccc3)c3c(NC4CCCCC4)ncnc32)cc1	TDP1 cell noCPT 23.1µM, DT40 TDP1 CPT 20.6µM (no result: ATXN viability, ATXN2 expr inh)
COc1ccc(SCCN2CC[C@@H](NC(=O)OCc3ccccc3)CCC2=O)cc1	TDP1 cell noCPT inconclusive, DT40 TDP1 CPT inconclusive
CCOC(=O)c1ccc(S(=O)(=O)N2CCN(C)CC2)cc1	none
COc1ccc(N(CC(=O)Nc2ccc(OC)c(Cl)c2)S(=O)(=O)c2c(C)noc2C)cc1	TDP1 cell noCPT 21µM, DT40 TDP1 CPT 21µM
Oc1cc(NCc2ccc(Cl)cc2)cc2cccnc12	none (no result: TDP1 cell noCPT, DT40 TDP1 CPT)
Cc1c(OC(C)C(=O)NCc2ccncc2)ccc2c3c(c(=O)oc12)CCCC3 (stereo unspecified)	TDP1 cell noCPT inconclusive, DT40 TDP1 CPT 20.6µM, ATXN2 expr inh inconclusive
CCC1COCCS(=O)(=O)N1Cc1cccc(Cl)c1 (stereo unspecified)	TDP1 cell noCPT inconclusive, DT40 TDP1 CPT inconclusive
O=C(O)c1cccc(NS(=O)(=O)/C=C/c2ccccc2)c1	none
Cc1ccc2[nH]c(=O)c(CN(CC3CCCO3)C(=O)c3ccncc3)cc2c1 (stereo unspecified)	none
NCCNc1ccc(C(=O)N2c3ccccc3Sc3ccccc32)cc1[N+](=O)[O-]	TDP1 cell noCPT 18µM, DT40 TDP1 CPT 18µM, ATXN2 expr inh inconclusive (no result: ATXN viability)
CCOc1cc(CNc2cccc3[nH]c(C)nc23)ccc1OC	TDP1 cell noCPT inconclusive, DT40 TDP1 CPT inconclusive

Screening results: PubChem BioAssay, National Center for Advancing Translational Sciences (NCATS)
